Inconclusive results are not listed. A call without a number means that no potency is given here. The source made the active and inactive calls. The call rests on the fitted dose curve.
Potency means the concentration at half of the fitted maximal effect.

Retinoic acid receptor RXR-alpha (Homo sapiens), sequence (P19793 whole entry, looked up): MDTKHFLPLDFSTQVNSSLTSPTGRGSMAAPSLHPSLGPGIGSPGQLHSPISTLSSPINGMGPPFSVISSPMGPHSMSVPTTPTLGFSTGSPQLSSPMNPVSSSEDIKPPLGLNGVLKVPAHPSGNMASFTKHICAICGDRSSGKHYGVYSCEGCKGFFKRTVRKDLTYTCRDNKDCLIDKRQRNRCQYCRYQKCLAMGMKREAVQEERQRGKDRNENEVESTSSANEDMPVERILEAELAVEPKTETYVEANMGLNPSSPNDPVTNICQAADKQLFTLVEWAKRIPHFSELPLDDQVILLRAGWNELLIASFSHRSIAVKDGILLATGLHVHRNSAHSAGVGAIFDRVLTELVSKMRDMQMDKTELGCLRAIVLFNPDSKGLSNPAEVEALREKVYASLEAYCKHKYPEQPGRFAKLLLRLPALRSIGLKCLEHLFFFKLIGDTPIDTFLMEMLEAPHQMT

The target of this experiment is Retinoic acid receptor RXR-alpha (Homo sapiens) (UniProt P19793). Description: qHTS assay to identify small molecule agonists of the RXR signaling pathway (AID 1159527). Further: nearly all actives have a fitted effect of over 35% in size. Particulars: HEK293T RXRa-UAS-bla, beta-lactamase ratio, 16 h; series mostly up to 76.8 µM. The source says:
U.S. Tox21 Program National Center for Advancing Translational Sciences [NCATS] NIH Chemical Genomics Center [NCGC] U.S. Environmental Protection Agency [EPA] National Institutes of Environmental Health Sciences [NIEHS] National Toxicology Program [NTP] U.S. Food and Drug Administration [FDA] Tox21 Assay Overview: The Retinoid X receptor (RXR), a nuclear hormone receptor expressed in liver, spleen, placenta, epidermis, central nervous system. These receptors are able to form homo and heterodimers with other nuclear receptors and due to this heterodimerizing ability, RXR functions as master regulators producing diverse physiological effects. Three subtypes of RXR exist; alpha, beta and gamma. Retinoid X receptor alpha (RXR-alpha) has potential roles in metabolic signaling pathways, skin alopecia, dermal cysts, cardiac development, insulin sensitization etc. Therefore screening environmental chemicals on RXR-alpha signaling can be used for the studies focused on such therapeutic applications. For quantification of RXR-alpha ligands signaling, GeneBLAzer RXR alpha-UAS-bla HEK 293T (Life Technologies, Carlsbad, CA) cells containing a beta-lactamase reporter-gene under control of Retinoid X receptor-alpha response element were used to screen Tox21 10K library.
Tox21 Assay Protocol Summary: RXR-alpha HEK 293T cells were dispensed at 2,000 cells/6 uL of assay medium containing 2% charcoal-stripped FBS using a Multidrop Combi (ThermoFisher Scientific, Waltham, MA) dispenser. The assay was performed in black wall/clear-bottom 1536-well plates (Greiner Bio-One North America Inc. Monroe, NC). 9-cis retinoic acid was used as a positive control in the agonist mode screen. After the assay plates were incubated at 37 C and 5% CO2 for 5 hr, 23 nL of compounds dissolved in DMSO, positive controls or DMSO only were transferred to the assay plate by a Pintool station (Kalypsys, San Diego, CA). The assay plates were incubated at 37 C and 5% CO2 for 16 hr. One uL of LiveBLAzer B/G FRET substrate (Life Technologies) was added using a Flying Reagent Dispenser (Aurora Discovery, San Diego, CA) and the plates were incubated at room temperature for 2 hr. Fluorescence intensity (405 nm excitation, 460/530 nm emission) was measured using an Envision plate reader (PerkinElmer, Shelton, CT).
Turning to `CC(C)C(Nc1ccc(C(F)(F)F)cc1Cl)C(=O)OC(C#N)c1cccc(Oc2ccccc2)c1` (stereo not given), the Potency entry was “inactive”.

Take `CCCCn1cc[n+](C)c1.[Cl][Fe-]([Cl])([Cl])[Cl]`: the Potency entry was “inactive”.

As to `CC1(C)[C@H](/C=C2\CCSC2=O)[C@@H]1C(=O)OCc1coc(Cc2ccccc2)c1`, the Potency result is “inactive”.

Take `c1cc[n+]2c(c1)-c1cccc[n+]1CC2`: the Potency result is “inactive”.

Regarding `Nc1nc(N)nc(Cl)n1`, the Potency result was “inactive”.

As for `CC(=O)[O-].CC(=O)[O-].O.O.[Zn+2]`, the Potency entry was “inactive”.

For `COc1c2c(cc3c1OCO3)CCN(C)C2`, the Potency result is “inactive”.

For the molecule `O=C(NC(=O)c1ccccc1Cl)Nc1ccc(OC(F)(F)F)cc1`, the Potency result is “inactive”.

For the molecule `C[C@@H]1CC2=CC(=O)CC[C@@H]2[C@H]2CC[C@@]3(C)[C@@H](CC[C@]3(C)O)[C@@H]21`, the Potency entry is “inactive”.

In the case of `c1ccc(N=NNc2ccccc2)cc1`, the Potency entry is “inactive”.

As for `CC(Cc1ccc(O)cc1)NCC(O)c1cc(O)cc(O)c1` (stereo not given), the Potency entry was “inactive”.

As to `O=c1c2ccccc2c(=O)c2c1cc(Cl)c1[nH]c3c([nH]c12)c(Cl)cc1c(=O)c2ccccc2c(=O)c13`, the Potency result was “inactive”.

Turning to `CCCCN(CCCC)C(=S)S`, the Potency result was “inactive”.

Take `COc1ccc(Cc2nccc3cc(OC)c(OC)cc23)cc1OC`: the Potency result is “inactive”.

With `Cc1nn(-c2cc(NS(C)(=O)=O)c(Cl)cc2Cl)c(=O)n1C(F)F`, the Potency result was “inactive”.

`Cc1c([N+](=O)[O-])c(C)c([N+](=O)[O-])c(C(C)(C)C)c1[N+](=O)[O-]`: the Potency is 12300 nM (active).

Consider `Oc1ccc2[nH]cc(CCCCN3CC=C(c4ccccc4)CC3)c2c1`, for which the Potency entry was “inactive”.

Consider `CC(Cc1ccc2c(c1)OCO2)NO` (stereo not given), for which the Potency result was “inactive”.

With `O=[N+]([O-])c1ccc(Cl)c(Cl)c1Cl`, the Potency entry was “inactive”.

Regarding `CCC[CH2][Sn]([CH2]CCC)([CH2]CCC)[CH2]CCC`, the Potency was 87.1 nM (active).

Turning to `C=CC(=C)C`, the Potency entry was “inactive”.

With `CCCCON=O`, the Potency result is “inactive”.

Regarding `Oc1cc(Cl)cc(Cl)c1`, the Potency result was “inactive”.

In the case of `CC(=O)[O-].CC(=O)[O-].O.O.O.[Pb+2]`, the Potency entry is “inactive”.

Regarding `CCCCC(CC)COC(=O)OOC(C)(C)C` (stereo not given), the Potency entry was “inactive”.

As to `BrCC(Br)(Br)Br`, the Potency result is “inactive”.

`N#Cc1c[nH]cc1-c1cccc2c1OC(F)(F)O2`: the Potency was 1380 nM (active).

On to `CC(=O)[O-].CC(=O)[O-].CC(=O)[O-].[Sb+3]`, for which the activation is -1.11% [at 2.71 µM] (inactive).

As for `COc1ccc2c3c1O[C@H]1[C@H](O)CC[C@H]4[C@@H](C2)N(C)CC[C@@]341`, the Potency entry was “inactive”.

For `CC[N+]1(CC)CCC(OC(=O)C(O)(c2ccccc2)c2ccccc2)C1` (stereo not given), the Potency entry was “inactive”.

Take `O=[N+]([O-])[O-].[Tl+]`: the Potency result was “inactive”.

Turning to `C#CC1(O)CCCCC1`, the Potency result is “inactive”.

In the case of `CSC1=N[C@@](C)(c2ccccc2)C(=O)N1Nc1ccccc1`, the Potency entry was “inactive”.

For the molecule `NC(=O)C(Cl)Cl`, the Potency result was “inactive”.

On to `C=CCBr`, for which the Potency entry was “inactive”.

For `CNC(C)(C)Cc1ccccc1`, the Potency result is “inactive”.

With `CC(Cl)CCl` (stereo not given), the Potency entry is “inactive”.

Take `O=Cc1ccccc1`: the Potency entry was “inactive”.

For the molecule `ClC1=C(Cl)[C@]2(Cl)[C@H]3[C@H]([C@@H]4C=C[C@H]3C4)[C@@]1(Cl)C2(Cl)Cl`, the Potency entry was “inactive”.

`CC(C)N(C(=O)SC/C(Cl)=C/Cl)C(C)C`: the Potency result is “inactive”.

The values above are taken from PubChem BioAssay (Tox21).
